Source: PubChem BioAssay
Active and inactive are the calls of the source.

Experiments:
[1] = system: PRMT1 (protein arginine N-methyltransferase 1); test: PRMT1 binders on small-molecule microarrays, primary screen, biochemical, small-molecule microarray, 635 nm fluorescence (AID 1088); conditions: small-molecule microarray binding, higher = more signal;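 also: binding of Prmt1 protein to compounds spotted on small-molecule microarray slides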
[2] = yeast growth modulation, basal conditions, primary screen, YJM789 clinical isolate, OD600, 24 h (AID 1089);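 also: growth of clinical yeast isolate S. cerevisiae YJM 789 seeded 1000 cells per well; test concentration not given here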; conditions: S. cerevisiae YJM789 growth, higher = more signal, called active from +8 up or from −8 down
[3] = fission yeast growth modulation, primary screen, strain 972, OD600, 24 h, no modulator (AID 1090);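 also: basal condition with compound alone and no growth modifier present; test concentration not given here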; conditions: S. pombe 972 growth, higher = more signal, called active from +8 up or from −8 down
[4] = S. cerevisiae growth modulation with rapamycin, primary screen, strain BY4716, OD600, 96 h (AID 1091); conditions: higher = more signal, called active from +8 up or from −8 down; also: test concentration not given here
[5] = molecular target: Torsin-1A-interacting protein 2 (Homo sapiens) (UniProt Q8NFQ8); test: LULL1 binders on small-molecule microarray, primary screen, cell lysate, human LULL1 lysate, 635/667 nm fluorescence (AID 1092); conditions: hLULL1 lysate binding, 635 nm fluorescence, higher = more signal;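 also: probe is lysate of COS7 cells overexpressing human LULL1; score merges per-feature 667 nm fluorescence with signal-to-noise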
[6] = E. coli growth modulation, two-sided OD650, primary screen, E. coli filamentation project, strain DRC41, 24 h (AID 1093); conditions: OD650, 24 h, higher = more signal, called active from +8 up or from −8 down;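 also: MC1000 strain lacking acrAB efflux and sulA so SOS filamentation is blocked; test concentration not given here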
[7] = small-molecule microarray binders of probe aLefty2, primary screen, biochemical, biotinylated probe, 635/667 nm fluorescence (AID 1094); conditions: higher = more signal;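 also: score merges spot fluorescence near 667 nm with spot signal-to-noise ratio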
[8] = system: Noggin (protein binding on small-molecule microarray); test: Noggin binders on small-molecule microarray, primary screen, biochemical, 635/667 nm fluorescence (AID 1095); conditions: 635 nm fluorescence, higher = more signal;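 also: score merges 667 nm feature fluorescence with signal to noise over triplicate slides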
[9] = molecular target: Neurogenic locus notch homolog protein 3 (Homo sapiens) (UniProt Q9UM47); test: NOTCH3 binders on small-molecule microarray, primary screen, biochemical, 635/667 nm fluorescence (AID 1096); conditions: NOTCH3 binding, 635 nm fluorescence, higher = more signal
[10] = small-molecule microarray binders of probe aEGFR, primary screen, biochemical, biotinylated probe, 635/667 nm fluorescence (AID 1097); conditions: higher = more signal;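 also: probe is a biotinylated anti-EGFR antibody binding compounds printed on slides; score combines fluorescence near 667 nm and signal to noise of each spot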
[11] = system: Plasmodium falciparum Sir2 (PF13_0152, Sir2A); test: pfSir2 binders on small-molecule microarrays, primary screen, biochemical, small-molecule microarray, 635 nm fluorescence (AID 1098); conditions: small-molecule microarray binding, fluorescence 635 nm; higher = more signal;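 also: score merges spot fluorescence intensity with its signal-to-noise ratio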
[12] = small-molecule microarray binders of probe aDKK1, primary screen, biochemical, biotinylated probe, 635/667 nm fluorescence (AID 1099); conditions: higher = more signal;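 also: score merges 667nm spot fluorescence with signal to noise across triplicate slides; reference of the scale not given here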
[13] = small-molecule microarray binders of probe aCHRDL2, primary screen, biochemical, biotinylated probe, 635/667 nm fluorescence (AID 1100); conditions: higher = more signal
[14] = splicing luciferase reporter signal modulators, primary screen, spliceosome inhibition project, cell-based, HEK293, splice +/- reporter (AID 1101); conditions: luminescence, 24 h, higher = more signal, called active from +8 up or from −8 down;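 also: HEK293 cells carrying a splicing-competent luciferase reporter gene; test concentration not given here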
[15] = molecular target: Fibroblast growth factor 10 (Homo sapiens) (UniProt O15520); test: FGF10 binders on small-molecule microarrays, primary screen, biochemical, small-molecule microarray, 635 nm fluorescence (AID 1102); conditions: FGF10 binding, fluorescence 635 nm, higher = more signal
[16] = system: glycogen synthase kinase-3 (GSK3A per assay name; protocol says GSK3B); test: GSK3 binders on small-molecule microarrays, primary screen, biochemical, small-molecule microarray, 635 nm fluorescence, GSK3A (AID 1103); conditions: small-molecule microarray binding, fluorescence 635 nm; higher = more signal; also: the record names both GSK3A and GSK3B
[17] = molecular target: Epidermal growth factor receptor (Homo sapiens) (UniProt P00533); test: EGFR binders on small-molecule microarrays, primary screen, biochemical, small-molecule microarray, 635 nm fluorescence (AID 1104); conditions: EGFR binding, higher = more signal;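 also: score merges 667 nm emission intensity with spot signal to noise over triplicate slides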
[18] = molecular target: Follistatin-related protein 3 (Homo sapiens) (UniProt O95633); test: FSTL3 binders on small-molecule microarrays, primary screen, biochemical, small-molecule microarray, 635 nm fluorescence (AID 1105); conditions: FSTL3 binding, higher = more signal;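 also: score merges emission near 667 nm and signal to noise per printed spot across three slides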
[19] = molecular target: Dickkopf-related protein 1 (Homo sapiens) (UniProt O94907); test: DKK1 binders on small-molecule microarrays, primary screen, biochemical, small-molecule microarray, 635 nm fluorescence scan (AID 1106); conditions: DKK1 binding, higher = more signal;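 also: score merges emission near 667 nm with signal to noise over three replicate slides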
[20] = system: Inhibin beta A chain (activin A); test: INHBA (activin A) binders on microarrays, primary screen, biochemical, small-molecule microarray, 635 nm fluorescence scan (AID 1107); conditions: small-molecule microarray binding, higher = more signal;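 also: mouse activin A protein probed at 4.33 µg/mL on printed slides; score merges bound-protein fluorescence near 667 nm with spot signal-to-noise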

Dickkopf-related protein 1 (Homo sapiens), sequence (O94907 whole entry, looked up): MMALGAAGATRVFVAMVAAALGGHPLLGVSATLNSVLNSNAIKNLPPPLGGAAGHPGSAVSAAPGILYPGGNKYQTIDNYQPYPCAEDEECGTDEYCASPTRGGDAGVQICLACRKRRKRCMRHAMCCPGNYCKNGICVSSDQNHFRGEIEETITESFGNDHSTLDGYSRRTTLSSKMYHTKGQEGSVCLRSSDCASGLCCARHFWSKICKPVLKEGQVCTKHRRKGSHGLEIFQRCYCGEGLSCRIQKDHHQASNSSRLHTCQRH
Fibroblast growth factor 10 (Homo sapiens), sequence (O15520 whole entry, looked up): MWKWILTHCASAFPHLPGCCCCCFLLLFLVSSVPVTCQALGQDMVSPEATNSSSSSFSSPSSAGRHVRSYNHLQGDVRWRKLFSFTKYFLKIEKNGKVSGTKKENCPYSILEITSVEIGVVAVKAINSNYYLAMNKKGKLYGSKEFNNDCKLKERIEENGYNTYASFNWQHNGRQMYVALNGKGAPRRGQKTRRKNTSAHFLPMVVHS
Follistatin-related protein 3 (Homo sapiens), sequence (O95633 whole entry, looked up): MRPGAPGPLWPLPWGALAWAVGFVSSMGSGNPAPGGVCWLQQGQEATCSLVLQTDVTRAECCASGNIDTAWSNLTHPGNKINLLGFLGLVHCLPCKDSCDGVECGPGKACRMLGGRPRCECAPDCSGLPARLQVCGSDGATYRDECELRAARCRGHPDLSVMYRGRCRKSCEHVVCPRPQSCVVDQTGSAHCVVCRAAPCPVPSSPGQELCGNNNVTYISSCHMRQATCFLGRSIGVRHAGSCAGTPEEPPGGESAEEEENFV
Torsin-1A-interacting protein 2 (Homo sapiens), sequence (Q8NFQ8 whole entry, looked up): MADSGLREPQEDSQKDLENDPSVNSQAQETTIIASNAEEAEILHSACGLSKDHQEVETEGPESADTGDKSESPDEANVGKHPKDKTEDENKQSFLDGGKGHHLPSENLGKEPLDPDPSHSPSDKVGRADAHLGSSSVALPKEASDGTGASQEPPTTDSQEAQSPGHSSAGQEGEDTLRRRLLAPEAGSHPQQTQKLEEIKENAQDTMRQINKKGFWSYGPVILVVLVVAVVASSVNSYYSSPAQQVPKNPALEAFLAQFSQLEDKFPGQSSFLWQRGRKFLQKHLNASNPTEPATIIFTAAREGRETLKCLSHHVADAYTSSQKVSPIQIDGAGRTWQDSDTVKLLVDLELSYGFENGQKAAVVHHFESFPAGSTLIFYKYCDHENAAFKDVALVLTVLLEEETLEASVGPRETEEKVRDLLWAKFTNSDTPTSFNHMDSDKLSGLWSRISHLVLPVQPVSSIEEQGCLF
Epidermal growth factor receptor (Homo sapiens), sequence (P00533 whole entry, looked up): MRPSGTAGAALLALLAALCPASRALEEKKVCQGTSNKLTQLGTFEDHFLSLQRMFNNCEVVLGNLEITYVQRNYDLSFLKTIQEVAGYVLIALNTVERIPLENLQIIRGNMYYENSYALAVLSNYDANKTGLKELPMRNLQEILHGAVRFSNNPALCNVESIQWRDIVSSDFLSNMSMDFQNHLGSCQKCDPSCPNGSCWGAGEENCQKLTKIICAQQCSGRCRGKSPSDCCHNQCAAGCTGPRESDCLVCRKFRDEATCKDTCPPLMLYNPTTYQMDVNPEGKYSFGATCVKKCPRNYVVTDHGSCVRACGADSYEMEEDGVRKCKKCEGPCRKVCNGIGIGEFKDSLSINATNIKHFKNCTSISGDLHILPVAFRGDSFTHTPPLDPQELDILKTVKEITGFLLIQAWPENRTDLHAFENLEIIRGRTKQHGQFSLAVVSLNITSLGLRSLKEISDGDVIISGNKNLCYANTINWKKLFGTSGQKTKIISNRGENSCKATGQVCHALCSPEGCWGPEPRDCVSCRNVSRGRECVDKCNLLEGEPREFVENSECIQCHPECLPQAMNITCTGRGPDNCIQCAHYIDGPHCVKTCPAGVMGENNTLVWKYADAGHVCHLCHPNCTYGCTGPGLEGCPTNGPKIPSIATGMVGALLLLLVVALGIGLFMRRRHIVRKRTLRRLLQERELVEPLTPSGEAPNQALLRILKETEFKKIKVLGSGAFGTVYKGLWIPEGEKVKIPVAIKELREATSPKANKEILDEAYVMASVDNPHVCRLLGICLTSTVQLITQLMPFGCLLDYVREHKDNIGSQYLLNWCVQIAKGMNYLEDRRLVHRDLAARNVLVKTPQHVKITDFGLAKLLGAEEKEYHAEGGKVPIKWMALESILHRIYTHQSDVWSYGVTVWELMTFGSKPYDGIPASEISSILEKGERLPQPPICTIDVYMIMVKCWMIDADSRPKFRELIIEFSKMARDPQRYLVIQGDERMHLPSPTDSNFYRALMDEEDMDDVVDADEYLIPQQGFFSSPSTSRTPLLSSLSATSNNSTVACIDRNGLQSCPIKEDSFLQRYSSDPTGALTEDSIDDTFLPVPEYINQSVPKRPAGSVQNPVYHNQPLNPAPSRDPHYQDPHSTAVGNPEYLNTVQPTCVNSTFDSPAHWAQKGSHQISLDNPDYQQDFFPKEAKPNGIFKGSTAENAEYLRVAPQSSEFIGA
Neurogenic locus notch homolog protein 3 (Homo sapiens), sequence (Q9UM47 whole entry, looked up): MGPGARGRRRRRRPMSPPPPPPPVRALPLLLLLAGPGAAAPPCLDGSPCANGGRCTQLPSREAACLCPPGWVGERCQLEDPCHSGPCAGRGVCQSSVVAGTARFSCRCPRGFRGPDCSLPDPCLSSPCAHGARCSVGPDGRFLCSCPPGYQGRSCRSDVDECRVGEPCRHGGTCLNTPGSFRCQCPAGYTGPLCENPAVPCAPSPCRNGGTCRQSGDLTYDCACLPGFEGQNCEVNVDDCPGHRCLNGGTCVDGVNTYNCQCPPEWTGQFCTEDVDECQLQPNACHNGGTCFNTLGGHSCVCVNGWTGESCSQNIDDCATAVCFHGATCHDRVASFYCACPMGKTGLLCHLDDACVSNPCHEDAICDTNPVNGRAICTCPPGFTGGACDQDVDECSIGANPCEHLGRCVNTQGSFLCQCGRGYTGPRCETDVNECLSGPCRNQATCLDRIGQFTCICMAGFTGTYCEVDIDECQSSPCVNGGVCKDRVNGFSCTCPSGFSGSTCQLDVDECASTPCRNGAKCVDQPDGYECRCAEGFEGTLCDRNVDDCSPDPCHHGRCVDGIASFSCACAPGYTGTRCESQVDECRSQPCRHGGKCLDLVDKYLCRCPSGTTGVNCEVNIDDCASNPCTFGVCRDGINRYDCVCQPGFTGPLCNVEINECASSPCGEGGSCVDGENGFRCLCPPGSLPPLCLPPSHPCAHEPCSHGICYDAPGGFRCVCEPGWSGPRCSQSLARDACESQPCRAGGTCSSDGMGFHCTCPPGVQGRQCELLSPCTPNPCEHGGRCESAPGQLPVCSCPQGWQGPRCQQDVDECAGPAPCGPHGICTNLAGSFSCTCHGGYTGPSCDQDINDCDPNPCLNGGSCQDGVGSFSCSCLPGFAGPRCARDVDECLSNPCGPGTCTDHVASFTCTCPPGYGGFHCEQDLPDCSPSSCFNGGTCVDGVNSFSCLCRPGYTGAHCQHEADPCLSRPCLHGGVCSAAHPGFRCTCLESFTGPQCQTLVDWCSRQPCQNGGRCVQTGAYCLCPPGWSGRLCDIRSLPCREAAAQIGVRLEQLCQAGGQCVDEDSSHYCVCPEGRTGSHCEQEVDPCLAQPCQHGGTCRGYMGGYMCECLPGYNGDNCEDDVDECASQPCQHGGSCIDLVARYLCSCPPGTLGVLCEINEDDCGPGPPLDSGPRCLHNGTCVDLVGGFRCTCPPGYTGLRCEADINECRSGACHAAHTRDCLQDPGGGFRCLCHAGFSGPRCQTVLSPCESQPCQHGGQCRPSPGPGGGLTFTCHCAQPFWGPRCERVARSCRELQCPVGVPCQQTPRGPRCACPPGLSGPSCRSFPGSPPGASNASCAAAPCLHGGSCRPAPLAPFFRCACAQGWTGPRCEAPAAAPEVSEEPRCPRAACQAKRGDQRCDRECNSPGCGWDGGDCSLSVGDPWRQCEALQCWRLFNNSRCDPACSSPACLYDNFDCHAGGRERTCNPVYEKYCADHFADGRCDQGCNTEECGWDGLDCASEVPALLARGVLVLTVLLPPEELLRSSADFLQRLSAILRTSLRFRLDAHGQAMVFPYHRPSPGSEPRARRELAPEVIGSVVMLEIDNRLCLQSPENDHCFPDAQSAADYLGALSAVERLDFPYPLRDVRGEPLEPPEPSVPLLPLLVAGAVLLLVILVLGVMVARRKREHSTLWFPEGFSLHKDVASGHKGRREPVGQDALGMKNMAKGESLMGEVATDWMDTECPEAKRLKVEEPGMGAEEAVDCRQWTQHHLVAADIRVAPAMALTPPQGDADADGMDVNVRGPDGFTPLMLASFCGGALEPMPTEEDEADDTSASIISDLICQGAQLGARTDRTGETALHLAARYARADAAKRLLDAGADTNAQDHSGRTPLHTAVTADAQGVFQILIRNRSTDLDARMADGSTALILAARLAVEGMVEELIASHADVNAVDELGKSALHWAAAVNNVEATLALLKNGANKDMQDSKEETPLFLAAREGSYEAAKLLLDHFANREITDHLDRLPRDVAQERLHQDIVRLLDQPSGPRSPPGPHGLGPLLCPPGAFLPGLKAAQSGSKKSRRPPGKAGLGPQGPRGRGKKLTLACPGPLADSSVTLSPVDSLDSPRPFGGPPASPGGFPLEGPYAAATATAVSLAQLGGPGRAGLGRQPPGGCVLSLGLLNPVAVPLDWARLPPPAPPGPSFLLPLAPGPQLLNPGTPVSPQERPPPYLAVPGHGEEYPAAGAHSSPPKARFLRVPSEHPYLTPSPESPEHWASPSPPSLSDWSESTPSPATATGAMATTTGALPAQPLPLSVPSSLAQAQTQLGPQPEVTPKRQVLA

Row | Compound | composite z-score [1] | z-score [2] | z-score [3] | z-score [4] | composite z-score [5] | z-score [6] | composite z-score [7] | composite z-score [8] | composite z-score [9] | composite z-score [10] | composite z-score [11] | composite z-score [12] | composite z-score [13] | z-score [14] | composite z-score [15] | composite z-score [16] | composite z-score [17] | composite z-score [18] | composite z-score [19] | composite z-score [20]
1 | O=C1C[C@]2(c3ccc([N+](=O)[O-])cc3)C(=O)N(C3CC3)c3cc(CO)ccc3[C@H]2N1CC12CC3CC(CC(C3)C1)C2 | 0.739 | -0.263 (inactive) | 0.436 (inactive) | -0.574 (inactive) | 1.87 | -1.29 (inactive) | -0.171 | -1.02 | -0.466 | -0.228 | 0.437 | -0.105 | 0.617 | -0.922 (inactive) | -0.511 | -0.393 | -0.951 | -0.924 | -0.769 | -0.383
2 | CC(C)(C)OC(=O)CC[C@@]1(C(=O)NCC(O)CO)N=C(c2ccc(OCCCO)cc2)O[C@@H]1c1ccccc1CN=[N+]=[N-] (stereo not given in full) | 0.782 | -0.614 (inactive) | 0.0076 (inactive) | -0.753 (inactive) | 2.89 | 0.188 (inactive) | -0.0691 | 0.153 | 0.558 | -0.0229 | 0.552 | 0.726 | 0.918 | -0.0605 (inactive) | 0.364 | 0.706 | -0.0699 | 0.335 | -0.39 | 0.349
3 | CCCNC(=O)[C@@]1(C)c2ccccc2C(=O)N(c2ccc(C)cn2)[C@H]1c1ccc(CO)cc1 | -0.266 | -0.788 (inactive) | -0.164 (inactive) | -0.145 (inactive) | 3.4 | -0.618 (inactive) | -0.0352 | 0.146 | -0.0421 | -0.0828 | 0.732 | -0.103 | 0.649 | 0.756 (inactive) | -0.779 | -0.158 | -0.473 | -0.223 | -0.126 | 0.948
4 | COCCOC(=O)N1C(=O)[C@@]2(c3cc(C#CC4(O)CCCCCC4)ccc31)[C@H](c1ccc(O)cc1)N1[C@H](c3ccccc3)[C@H](c3ccccc3)OC(=O)[C@H]1[C@@H]2C(=O)N1CCN(c2ncccn2)CC1 | 1.55 | 0.12 (inactive) | -0.247 (inactive) | 1.07 (inactive) | 2.57 | -0.321 (inactive) | -0.0282 | 0.0969 | 0.987 | -0.0234 | 0.952 | 0.0005 | 0.426 | 0.325 (inactive) | 0.425 | 0.788 | 0.149 | 0.476 | 0.063 | -0.275
5 | O=C1O[C@@H](c2ccccc2)[C@@H](c2ccccc2)N2[C@@H](c3ccc(O)cc3)[C@]3(C(=O)Nc4ccc(C#CCCO)cc43)[C@@H](C(=O)N3CCN(c4ncccn4)CC3)[C@H]12 | 1.54 | 2.72 (inactive) | 2 (inactive) | 6.45 (inactive) | 1.04 | 2.07 (inactive) | -0.698 | 1.74 | 1.09 | -0.257 | 1.64 | -1.25 | -1.14 | -0.116 (inactive) | 1.4 | 1.29 | 0.103 | 0.89 | -0.0103 | -0.0153
6 | CCOC(=O)C[C@H]1[C@H](OC(=O)c2ccc(C(=O)c3ccccc3)cc2)[C@@H](NC(=O)C2CCCCC2)c2cc(OCCCO)ccc2N1C(=O)c1ccc2ccccc2n1 | 1.34 | -0.882 (inactive) | 0.708 (inactive) | 0.276 (inactive) | 2.01 | 1.25 (inactive) | -0.02 | 0.887 | 1.13 | 0.0213 | 0.698 | -0.0699 | -0.125 | 0.112 (inactive) | 0.839 | 0.432 | 0.34 | 1.03 | 0.595 | 0.456
7 | Cc1ccc(S[C@]2(C(=O)NCc3ccccc3)CC(=O)N(C3CCCCC3)[C@@H]2c2ccc(CO)cc2I)cc1 | 1.15 | -0.727 (inactive) | -0.462 (inactive) | 0.861 (inactive) | 2.72 | -0.455 (inactive) | -0.0948 | 0.147 | 0.237 | -0.139 | 1.25 | -0.0018 | 0.379 | -1.49 (inactive) | 0.861 | 0.1 | -0.104 | 0.226 | -0.358 | -0.0734
8 | COC(=O)[C@@]1(Cc2ccccc2)[C@H]2c3cc(C(=O)N(C)C)n(Cc4ccc(C)o4)c3C[C@H]2CN1C(=O)c1ccccc1 | 0.163 | 1.07 (inactive) | 0.65 (inactive) | 0.982 (inactive) | 2.93 | -1.64 (inactive) | 0.746 | -0.471 | 1.13 | 0.667 | 0.527 | 2.33 | 1.57 | -2.02 (inactive) | 0.93 | 0.502 | 0.857 | 0.897 | -1.11 | 1.44
9 | CC(C)C(CO)N1C(=O)[C@@H]2[C@H]3C(=O)OCC=C[C@H]3OC23C=CCN(c2ccc(Cl)cc2)C(=O)[C@@H]13 (stereo not given in full) | 0.193 | 0.964 (inactive) | 0.123 (inactive) | 1.25 (inactive) | -0.0004 | 0.669 (inactive) | -0.246 | -1.16 | -0.271 | -0.068 | -1.14 | -0.0517 | -0.0455 | 0.121 (inactive) | -0.739 | -0.889 | -0.627 | -0.93 | -0.865 | 0.653
10 | CCC1=C2CN(Cc3ccccc3)[C@@H](C(=O)Cc3ccccc3)C2C=CCC1 (stereo not given in full) | -0.279 | -0.273 (inactive) | -2.18 (inactive) | -0.728 (inactive) | 2.47 | 0.673 (inactive) | -0.164 | 0.751 | 0.841 | -0.177 | 1.46 | -0.0616 | -0.141 | -1.04 (inactive) | 0.57 | -0.439 | -0.42 | 0.532 | 0.118 | 0.749
